About 5,700 (36%) of roughly 16,000 compounds were called active. Inconclusive results (about 24%) are left out. The list shows a part of the results. Unmarked numbers belong to inactive results. Calls come from the whole dose curve; as a rule, active = well fitted curve in the direction sought with a large enough effect; inconclusive = small, poorly fitted or top-dose-only effect, or effect the other way; inactive = no such curve, though single readings can be large or run the other way.
Molecular target: Cytochrome P450 1A2 (Homo sapiens) (UniProt P05177)
Experiment: Cytochrome panel assay with activity outcomes
Details: recombinant CYP, pro-luciferin dealkylation, luminescence, p450-cyp1a2; series mostly up to 57.1 µM; activity, negative = inhibition: at the top concentration
% is set by controls: 0 for no effect and ±100 for the full control effect.

Cytochrome P450 1A2 (Homo sapiens), sequence (P05177 whole entry, looked up): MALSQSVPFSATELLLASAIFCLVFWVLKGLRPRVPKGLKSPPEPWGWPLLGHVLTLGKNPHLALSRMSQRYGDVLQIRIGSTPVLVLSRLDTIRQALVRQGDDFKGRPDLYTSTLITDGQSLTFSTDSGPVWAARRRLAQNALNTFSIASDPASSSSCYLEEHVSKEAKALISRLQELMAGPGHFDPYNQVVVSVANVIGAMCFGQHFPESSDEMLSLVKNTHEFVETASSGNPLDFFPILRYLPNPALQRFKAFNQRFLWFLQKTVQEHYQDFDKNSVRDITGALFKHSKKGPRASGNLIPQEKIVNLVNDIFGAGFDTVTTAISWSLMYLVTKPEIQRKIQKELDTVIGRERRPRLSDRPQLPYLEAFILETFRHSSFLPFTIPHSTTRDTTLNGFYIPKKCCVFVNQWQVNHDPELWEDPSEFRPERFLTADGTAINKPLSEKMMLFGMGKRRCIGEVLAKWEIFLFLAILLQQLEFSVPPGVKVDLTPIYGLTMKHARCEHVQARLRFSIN

`CC(C)=CC(=O)Nc1nnc(C(C)C)s1` was tested. Which AC50 did it give?
The AC50 was 15800 nM (active).

For `NCC[C@H](N)C(=O)O`, which activity, negative = inhibition is on record?
Its activity, negative = inhibition is -8.87% [at 2.29 µM].

For `NC(=O)CCCC1=NS(=O)(=O)c2ccccc2N1`, which “activity, negative = inhibition” value is on record?
The value was 8.32%.

Which AC50 does the source give for `Cc1ccc(/C=N/NC(=O)c2cccs2)cc1[N+](=O)[O-]` here?
The AC50 was 2240 nM (active).

`Cc1ccc(C(=O)Nc2ccccc2Oc2ccccc2)cc1[N+](=O)[O-]` was tested. Which AC50 did it give?
Its AC50 is 12600 nM (active).

Which AC50 does the source give for `Cc1ccc(C(=O)Nc2ccc(Cc3ccncc3)cc2)cc1[N+](=O)[O-]` here?
The AC50 was 282 nM (active).

Which AC50 does the source give for `O=C1c2ccc3c4c(ccc(c24)C(=O)N1c1ccc2ccccc2c1)CC3` here?
The AC50 was 794 nM (active).

`N#Cc1cccc(-c2ccc3ncnc(NCc4cccs4)c3c2)c1` was tested. Which AC50 did it give?
Its AC50 is 100 nM (active).

`CCc1ccc(N2C(=O)c3ccc4c5c(ccc(c35)C2=O)CC4)cc1` was tested. Which AC50 did it give?
The AC50 was 4470 nM (active).

How did the “activity, negative = inhibition” value turn out when `O=C(NC(=S)NNC(=O)c1cccs1)c1ccco1` was run?
Its value is 12.9%.

With `O=C(Nc1cccc(F)c1)N1CC[C@@]2(CCCN(C(=O)c3cc(C(F)(F)F)cc(C(F)(F)F)c3)C2)C1` as the compound, how does the “activity, negative = inhibition” value read?
Its value is -14.9%.

How did the “activity, negative = inhibition” value turn out when `CC(C)[C@H](CO)Nc1nc(Nc2ccc(C(=O)O)c(Cl)c2)c2ncn(C(C)C)c2n1` was run?
The value was -16.8%.

With `Cc1ccc(-c2csc(NC(=S)NC(=O)/C=C/c3ccco3)n2)cc1` as the compound, how does the AC50 read?
The AC50 was 5620 nM (active).

`CCc1ccc(OCC(=O)Nc2ccc(-c3nc4ccccc4o3)c(O)c2)cc1` was tested. Which “activity, negative = inhibition” value did it give?
The value was 8.68%.

For `C=CCC(C)(NCc1ccccc1)c1ccco1` (stereo unspecified), which “activity, negative = inhibition” value is on record?
The value was -27.6%.

Which AC50 does the source give for `Cc1cccc(CNc2ncnc3ccc(-c4cccc(C#N)c4)cc23)c1` here?
Its AC50 is 631 nM (active).

For `C[C@@](N)(/C=C\c1ccccc1)C(=O)O`, which activity, negative = inhibition is on record?
Its activity, negative = inhibition is -17.1% [at 11.4 µM].

How did the AC50 turn out when `N#Cc1cccc(-c2ccc3ncnc(NCc4ccccc4)c3c2)c1` was run?
Its AC50 is 100 nM (active).

Which “activity, negative = inhibition” value does the source give for `COCC(=O)N1CCC2(CCCN(Cc3ccccc3OC)C2)CC1` here?
Its value is -2.98%.

For `Cc1ccc(C(=O)N/N=C\c2ccc[nH]2)cc1[N+](=O)[O-]`, which AC50 is on record?
The AC50 was 1780 nM (active).

With `Cc1cc(C)cc(C(=O)N(NC(=O)Nc2ccc(Cl)cc2)C(C)(C)C)c1` as the compound, how does the “activity, negative = inhibition” value read?
Its value is -5.9%.

For `O=S(=O)(c1ccccc1S(=O)(=O)N1CCCCC1)N1CCCCC1`, which “activity, negative = inhibition” value is on record?
The value was -15.2%.

For `O=c1ncn(-c2ccccc2F)c2ncccc12`, which “activity, negative = inhibition” value is on record?
The value was -9.76%.

Which “activity, negative = inhibition” value does the source give for `Nc1nc(N)c2nn(-c3ccc(C(=O)O)cc3)nc2n1` here?
The value was -13.4% [at 2.29 µM].

With `NCCCc1ccc2oc3ccccc3c2c1` as the compound, how does the AC50 read?
Its AC50 is 31.6 nM (active).

With `Cc1cc2nc(C)n(CCCN)c2cc1C` as the compound, how does the AC50 read?
The AC50 was 12600 nM (active).

How did the “activity, negative = inhibition” value turn out when `CCSc1ncnc2c1sc1nc(-c3ccco3)c3c(c12)CC(C)(C)OC3` was run?
Its value is -15.2%.

How did the AC50 turn out when `c1csc(CNc2ncnc3ccc(-c4ccoc4)cc23)c1` was run?
The AC50 was 3160 nM (active).
